Screening results from PubChem.
DT40 TDP1 CPT = growth inhibition of DT40 Tdp1-/-;hTDP1 cells with camptothecin (screen for TDP1 inhibitors); chicken DT40 Tdp1-/-;hTDP1 cells + 20 nM CPT, ATP luminescence, 48 h; Potency, µM (highest dose often 46.2 µM), for the others: at the highest dose activity change, negative = growth inhibition, usual class: inhibitors; actives 12% (n = 420,000); note: potency is the fitted concentration of half-maximal effect; nearly all actives have a fitted effect of over 55% in size
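Chicken DT40 Tdp1-/- cells complemented with human TDP1, 400 cells/well, exposed to compounds plus 20 nM camptothecin for at least 48 h at 37 C; viability read as ATP content by CellTiter-Glo luminescence.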
TDP1 cell noCPT = qHTS for Inhibitors of human tyrosyl-DNA phosphodiesterase 1 (TDP1): qHTS in cells in absence of CPT | DT40 Tdp1-/- hTDP1 cells, no CPT, ATP luminescence, 48 h | Potency, µM (series often up to 46.2 µM), inactives show top-dose activity change, negative = growth inhibition, hits mostly inhibitors | actives 15% (n = 420,000) | AID 686978, 2013; note: potency is the fitted concentration of half-maximal effect; nearly all actives have a fitted effect of over 55% in size
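Growth of hTDP1-complemented DT40 Tdp1-knockout cells is measured by ATP luminescence after at least 48 hr compound exposure at 37 °C, with DMSO substituting for the 20 nM CPT used in the parallel screen.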
IL-1B inflam inh = inflammasome signaling inhibition, IL-1 beta readout; activity change, % at 57.5 µM; AID 743279; THP-1 LPS/ATP IL-1B secretion, AlphaLISA, 16 h; stronger effect = lower value; actives 4.7% (n = 360,000); in the data active = activity change below about -50%; inconclusive = mostly about -30% to -49%
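Secreted IL-1B measured by AlphaLISA bead assay after 16 h compound exposure of THP-1 cells; compounds (final up to 57.5 uM) added 1 h before LPS (250 ng/mL) and ATP (1.25 mM) stimulation; lower signal means less secretion.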
HT1080-NT tox = kills 2HG-producing HT-1080-NT fibrosarcoma cells; HT-1080-NT fibrosarcoma viability, CellTiter-Glo ATP luminescence, 48 h; Potency, µM (titrated, usually from 46.1 µM), for the others: at the highest dose activity, negative = less viability, most hits filed as cytotoxic; actives 1.6% (n = 360,000); AID 686970;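 note: NT is the 2HG producing partner of a matched IDH1 knockdown line; potency is the fitted concentration of half-maximal effect; 0% = DMSO-treated cells and -100% = media-only wells without cells; nearly all actives have a fitted effect of over 55% in size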
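Viability of the 2HG-overproducing fibrosarcoma line after 48 hours of compound exposure at 37 degrees C was determined by luminescence with CellTiter-Glo, and concentration-effect curves were then fitted and categorized.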
HT1080 IDH1KD tx = toxicity to HT-1080 IDH1 knockdown cells (counter line); HT-1080 IDH1 knockdown viability, ATP luminescence, 48 h; Potency, µM (highest dose often 46.1 µM), for inactives: top-dose activity, negative = toxicity, most hits filed as cytotoxic; actives 2% (n = 360,000); AID 686971;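 note: potency is the fitted concentration of half-maximal effect; 0% = DMSO wells and -100% = cell-free medium wells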
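Cytotoxicity counter-line: IDH1KD HT-1080, 48 h, CellTiter-Glo. Curves classed by r2, magnitude and activity.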
Starred values were filed as active, the others as inactive; ? = inconclusive; . = no result given; [ ] = another dose, or the depositor's remark. A selection: hits, their analogues and other compounds. The true share with any hit is near 19%. Unless noted, calls come from the whole dose curve; as a rule, active = well fitted curve in the direction sought with a large enough effect; inconclusive = small, poorly fitted or top-dose-only effect, or another doubt; inactive = no such curve, though single readings can be large; an effect the other way counts as inactive or inconclusive. Unless noted, % is set by controls: 0 for no effect and ±100 for the full control effect.

SMILES	DT40 TDP1 CPT	TDP1 cell noCPT	IL-1B inflam inh	HT1080-NT tox	HT1080 IDH1KD tx
O=C(CN1C(=O)c2ccccc2C1=O)N1CCN(C2c3ccccc3-c3ccccc32)CC1	0.5%	-17.2%	8.0	13.3%	12.0%
CCCn1c(SCC(=O)Nc2ccccc2-c2ccccc2)nnc1-c1ccoc1C	16.4µM*	10.3µM*	-27.5	-7.3%	-9.4%
CCOc1ccc(CCNC(=O)c2cc3c(-c4ccccc4F)nn(C)c3s2)cc1	-4.8%	?	.	.	.
CC1CCCCC1NC(=O)C1CC(=O)N(Cc2ccccc2)C1 (configuration not stated)	13µM*	11.6µM*	33.6	8.1%	9.7%
COc1ccc(-c2cc(=O)oc3cc(OCC(=O)Nc4ccccn4)ccc23)cc1	16.4µM*	?	-4.0	-0.9%	4.8%
CC(=O)N1c2ccc(S(=O)(=O)NCc3ccccc3Cl)cc2CC1C (configuration not stated)	?	7.31µM*	19.1	-0.3%	-2.4%
Fc1ccc(-[n+]2nc(Nc3ccccc3)sc2-c2c3ccccc3cc3ccccc23)cc1	5.8µM*	3.66µM*	-89.4*	20.6µM*	23.1µM*
O=C(COC(=O)CCN=C1NS(=O)(=O)c2ccccc21)NNC(=O)c1ccccc1	11.2%	6.8%	17.8	5.3%	-1.5%
COc1ccccc1N1CCN(C(=O)c2cc(-c3ccc(Cl)cc3)on2)CC1	22.4µM*	?	0.0	-5.8%	-15.4%
CN1C/C(=C/c2ccncc2)C(=O)/C(=C/c2ccncc2)C1	?	-28.8%	2.7	-5.6%	-3.8%
CC(C)CC(=O)NC(=S)Nc1ccc(N2CCN(C(=O)c3cccs3)CC2)cc1	?	20.6µM*	-57.7*	?	?
Cc1cc(-c2nnc(CCC(=O)NC(Cc3ccccc3)c3ccccc3)o2)no1 (configuration not stated)	-19.1%	-20.0%	10.3	-0.9%	1.8%
CCN1/C(=C2/SC(=S)N(C)C2=O)C=Cc2cc(C)ccc21	-7.9%	-0.4%	-8.7	24.0%	23.5%
CCOC(=O)c1c(NC(=S)NNS(=O)(=O)c2ccc(Br)cc2)sc2c1CCCCC2	-2.0%	-26.0%	21.7	-2.9%	0.6%
Cc1ccc(NC(=O)CCC(=O)OCC(=O)c2ccc(Oc3ccc([N+](=O)[O-])cc3)cc2)c(C)c1	?	-27.8%	7.5	-1.7%	0.7%
CN1CCN(C(c2ccccn2)c2cc(Cl)c3cccnc3c2O)CC1 (configuration not stated)	6.51µM*	6.51µM*	26.8	-24.4%	?
O=C(NN=Cc1ccc2c(c1)CCN2)c1cccs1	?	14.6µM*	-1.8	3.8%	0.5%
O=[N+]([O-])c1cccc(S(=O)(=O)c2cccc([N+](=O)[O-])c2)c1	6.4%	3.6%	45.0	8.7%	5.2%
O=C1c2[nH]nc(-c3ccccc3O)c2C(c2ccc(F)cc2)N1CC1CCCO1 (configuration not stated)	?	?	-5.7	-1.7%	-7.4%
Cc1ccc(CN(C(=O)c2csnn2)C(C(=O)NC2CCCC2)c2ccc(C)o2)cc1 (configuration not stated)	-29.8%	?	?	-10.0%	-7.3%
OCCCCNCc1ccc(OCc2ccccc2Cl)cc1	?	?	-23.1	?	?
CCOC(=O)[C@H]1[C@H]2COc3ccc(Cl)cc3[C@@H]2N2C(=O)c3cc(Br)ccc3NC(=O)[C@@]12C	16.4µM*	20.6µM*	?	-7.8%	-8.6%
COc1ccc(Cl)cc1-c1cc(C(=O)NC2CCCCC2)[nH]n1	?	?	-12.0	?	?
CCOc1cc2c(C#N)c(N3CCNCC3)nc(N)c2c(N)n1	-4.0%	-15.4%	-1.7	-13.2%	-14.7%
CCn1c(SCC(=O)Nc2ccccc2C(=O)OC)nnc1-c1ccoc1C	-28.8%	29.1µM*	4.2	-3.9%	-1.7%
SMILES	DT40 TDP1 CPT	TDP1 cell noCPT	IL-1B inflam inh	HT1080-NT tox	HT1080 IDH1KD tx
COc1ccc(-c2nc3cnc(N4CCOCC4)nc3n(CCC#N)c2=O)cc1	9.9%	0.3%	.	.	.
CCOC(=O)c1c(NC(C)=O)sc2c1CCC(C=O)=C2Sc1ccccc1	6.51µM*	6.51µM*	-99.9*	14.1µM*	7.08µM*
Cc1ccc(S(=O)(=O)Nc2cccc(-c3ccc(N4CCCCCC4)nn3)c2)cc1	?	?	-18.3	?	-4.0%
O=C(Nc1nc2ccccc2[nH]1)C1CCC1	?	23.1µM*	-16.4	?	?
COc1ccc2cc(C3CC=C(COC(C)=O)CN3S(=O)(=O)c3ccccc3[N+](=O)[O-])n(C(=O)OC(C)(C)C)c2c1 (configuration not stated)	?	-9.2%	-8.0	-7.4%	-14.7%
CCN(CC)CCCNC(=S)N1CCN(c2nc(-c3ccc(F)cc3)cs2)CC1	14.6µM*	6.51µM*	-57.8*	20.6µM*	8.2µM*
CC(C)CN(CC(C)C)C(=O)CN1C(=O)NC2(CCc3ccccc3C2)C1=O (configuration not stated)	-16.1%	-11.0%	-1.3	4.3%	2.5%
CC[C@]12c3[nH]c4ccc(Cl)cc4c3CCN1C(=O)[C@@H](CC(=O)NCCC1=CCCCC1)C[C@@H]2C(=O)N1CCN(C(=O)c2ccco2)CC1	20.6µM*	?	-22.7	?	?
Cn1c(N)c(C(=O)COC(=O)c2ccnc3ccccc23)c(=O)n(C)c1=O	-3.2%	-7.8%	3.3	-9.0%	-4.0%
Cc1ccc(-c2nnc(N3CCN(C(=O)CSc4ncn[nH]4)CC3)c3ccccc23)cc1	16.4µM*	?	?	-0.9%	?
COC(=O)Cc1ccc(N(Cc2ccccc2F)S(=O)(=O)c2ccc(Cl)cc2)cc1	?	14.6µM*	0.0	6.4%	-20.5%
Cc1ccc(S(=O)(=O)Nc2ccc(-c3ccc(N4CCCCCC4)nn3)cc2)cc1C	2.91µM*	-49.3%	.	.	.
O=C(CCn1c(=S)oc2ccccc21)Nc1ccccc1Br	-13.8%	-19.7%	-14.6	10.5%	-0.4%
CCCSc1nnc(Sc2nnnn2-c2ccccc2)s1	4.61µM*	2.91µM*	-62.1*	16.4µM*	23.1µM*
NC[C@H]1O[C@H](O[C@H]2[C@H](O)[C@@H](O[C@H]3O[C@H](CO)[C@@H](O)[C@H](N)[C@H]3O)[C@H](N)C[C@@H]2N)[C@H](O)[C@@H](O)[C@@H]1O	-7.9%[21.1 µM]	?	.	.	.
CCN1CCCc2cc(CN(CCN3CCOCC3)C(=S)Nc3cccc(C)c3)ccc21	16.4µM*	?	?	-19.4%	-11.5%
CC[C@@]1(C(=O)OC)N[C@H](CN(C)S(=O)(=O)c2ccc(C(C)(C)C)cc2)[C@@H]2C(=O)N(Cc3ccccc3)C(=O)[C@@H]21	?	?	51.6	8.9%	13.2%
CC(=O)Nc1cc(-c2cccc(C(=O)NCCN(C)C)c2)cn2c(-c3ccc(C(C)=O)cc3)cnc12	?	20.6µM*	62.0	18.4µM*	?
CCOc1cc(OCC)cc(C(=O)N2CCC[C@H]2C(=O)N2CCC[C@H]2C(=O)NCc2cccc(OC)c2)c1	-26.0%	?	33.4	1.8%	6.1%
CCOC(=O)C1(CC2CCCCO2)CCN(S(=O)(=O)c2cccc(F)c2)CC1 (configuration not stated)	-13.8%	-7.9%	15.6	-7.4%	-3.1%
